Laboratory results taken from PubChem BioAssay (Tox21).
Records with an inconclusive call do not appear. Active and inactive are the calls of the source. Unless noted, the call rests on the fitted dose curve.

Tests used:
[1] = qHTS assay to identify small molecule agonists of the peroxisome proliferator-activated receptor delta (PPARd) signaling pathway - cell viability counter screen (AID 743211; active means well fitted curve in the direction sought with a large enough effect in the repeat runs; an effect the other way counts as inactive or inconclusive; further: nearly all actives have a fitted effect of over 55% in size)
How it was run: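 Multiplexed format: after the 2 h room-temperature LiveBLAzer B/G FRET step, CellTiter-Glo was added to the same wells. Luminescence after 30 min gave cell viability; compound exposure was 17 h at 37C.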

[2] = qHTS assay to identify small molecule antagonists of the peroxisome proliferator-activated receptor delta (PPARd) signaling pathway - cell viability counter screen (AID 743213; active means well fitted curve in the direction sought with a large enough effect in the repeat runs; an effect the other way counts as inactive or inconclusive; further: nearly all actives have a fitted effect of over 50% in size)
How it was run: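 Viability counter-screen, qHTS format: PPARd-bla HEK293H, L165041 300 nM final, 17 h compound exposure at 37 C, CellTiter-Glo luminescence after 30 min RT.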

[3] = qHTS assay to identify small molecule agonists of the farnesoid-X-receptor (FXR) signaling pathway - cell viability counter screen (AID 743218; active means well fitted curve in the direction sought with a large enough effect in the repeat runs; an effect the other way counts as inactive or inconclusive; further: nearly all actives have a fitted effect of over 45% in size)
How it was run: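 Same-well cytotoxicity check on FXR-UAS-bla HEK 293T cells: 5 h attachment, 16 h compound at 37 C, CellTiter-Glo luminescence read at room temperature after 30 min.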

[4] = biological target: Vitamin D3 receptor (Homo sapiens) (UniProt P11473); assay: qHTS assay to identify small molecule agonists of the vitamin D receptor (VDR) signaling pathway (AID 743222)
How it was run: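 Using LiveBLAzer B/G FRET detection, agonism was scored in VDR-bla cells exposed overnight (16 h, 37C) to DMSO-dissolved compounds; substrate incubation was 2 h at room temperature.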

[5] = biological target: Vitamin D3 receptor (Homo sapiens) (UniProt P11473); assay: qHTS assay to identify small molecule antagonists of the vitamin D receptor (VDR) signaling pathway (AID 743223; active means well fitted inhibition curve with a large enough effect in the signal ratio in the repeat runs, not every such curve was filed as active; the % refers to the signal ratio)
How it was run: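 After VDR-bla cells are plated and left 4 h at 37C, DMSO-dissolved compounds and 3 nM (final) calcitriol agonist are added. Incubation continues 16 h at 37C; FRET beta-lactamase substrate then develops 2 h at room temperature.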

[6] = qHTS assay to identify small molecule agonists of the vitamin D receptor (VDR) signaling pathway - cell viability counter screen (AID 743224; active means well fitted curve in the direction sought with a large enough effect in the repeat runs; an effect the other way counts as inactive or inconclusive; further: series mostly up to about 63 µM; nearly all actives have a fitted effect of over 50% in size)
How it was run: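 Counter screen for cytotoxicity: VDR-bla cells at 2,000 cells/well, 16 h compound exposure, then CellTiter-Glo luminescence after the beta-lactamase measurement.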

[7] = qHTS assay to identify small molecule antagonists of the vitamin D receptor (VDR) signaling pathway - cell viability counter screen (AID 743225; active means well fitted curve in the direction sought with a large enough effect in the repeat runs; an effect the other way counts as inactive or inconclusive; further: nearly all actives have a fitted effect of over 50% in size)
How it was run: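 Cytotoxicity toward the VDR-bla HEK 293T line was scored by ATP-based CellTiter-Glo luminescence, read in the wells already used for the beta-lactamase readout after 16 h compound treatment under 3 nM 1-alpha,25-dihydroxyvitamin D3 stimulation.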

[8] = qHTS assay to identify small molecule agonists of the NFkB signaling pathway (AID 1159509; active means well fitted curve in the direction sought with a large enough effect in the signal ratio in the repeat runs, not every such curve was filed as active; the % refers to the signal ratio; further: series mostly up to about 61 µM)
How it was run: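 Pathway activation was measured in ME-180 cells stably expressing beta-lactamase under NF-kB response element control. Substrate cleavage was read as the 460/530 nm emission shift after 5 hr compound incubation.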

[9] = qHTS assay to identify small molecule agonists of the NFkB signaling pathway - cell viability counter screen (AID 1159515); further: series mostly up to about 61 µM; nearly all actives have a fitted effect of over 55% in size
How it was run: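 Counter screen run alongside the NFkB-bla agonist assay: ME-180 reporter cells exposed to compounds for 5 hr, then lysed with CellTiter-Glo in the same wells. Luminescence, read after 30 min, reflects viable cells.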

[10] = qHTS assay to identify small molecule agonists of the endoplasmic reticulum stress response signaling pathway (AID 1159516; active means well fitted activation curve with a large enough effect in the signal ratio in the repeat runs, not every such curve was filed as active; the % refers to the signal ratio)
How it was run: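 For this screen, HeLa cells stably carrying beta-lactamase under the ER stress response element received test compounds, positive controls or DMSO for 5 hr at 37 C; B/G FRET substrate was then added and dual-wavelength emission recorded.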

[11] = qHTS assay to identify small molecule agonists of the endoplasmic reticulum stress response signaling pathway - cell viability counter screen (AID 1159517); further: series mostly up to about 61 µM; nearly all actives have a fitted effect of over 50% in size
How it was run: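 ESRE-bla HeLa cells (1,500/well) were plated overnight at 37 C and exposed to compounds for 5 hr. After the 2 hr beta-lactamase substrate read, CellTiter-Glo went into the same wells, and luminescence was read after 30 min at room temperature.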

[12] = qHTS assay to identify small molecule antagonists of the retinoid-related orphan receptor gamma (ROR-gamma) signaling pathway - cell viability counter screen (AID 1159520; active means well fitted curve in the direction sought with a large enough effect in the repeat runs; an effect the other way counts as inactive or inconclusive; further: nearly all actives have a fitted effect of over 50% in size)
How it was run: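 Cytotoxicity was read from cellular ATP (CellTiter-Glo luminescence) after 16 hr at 37 C with 1 uM doxycycline induction. The inducer was added 2 hr after compound transfer to Tet-on ROR gamma CHO cells.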

[13] = qHTS assay to identify small molecule agonists of the AP-1 signaling pathway - cell viability counter screen (AID 1159525); further: nearly all actives have a fitted effect of over 55% in size
How it was run: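 Intracellular ATP by Cell Titer Glo luminescence (30 min, RT) in the same ME-180 AP-1-bla wells after the 5 h compound exposure at 37 °C. Normalised to tetra n-octyl ammonium bromide and DMSO controls.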

[14] = qHTS assay to identify small molecule agonists of the AP-1 signaling pathway (AID 1159526)
[15] = biological target: Bile acid receptor (Homo sapiens) (UniProt Q96RI1); assay: qHTS assay to identify small molecule antagonists of the farnesoid-X-receptor (FXR) signaling pathway (AID 743217; active means well fitted inhibition curve with a large enough effect in the signal ratio in the repeat runs, not every such curve was filed as active; the % refers to the signal ratio)
How it was run: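 Quantitative HTS, beta-lactamase reporter format: FXR-UAS-bla HEK 293T cells co-treated 16 h at 37 °C with compounds and 50 uM final chenodeoxycholic acid, then read by B/G FRET fluorescence.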

[16] = biological target: Bile acid receptor (Homo sapiens) (UniProt Q96RI1); assay: qHTS assay to identify small molecule agonists of the farnesoid-X-receptor (FXR) signaling pathway (AID 743220; active means well fitted activation curve with a large enough effect in the signal ratio in the repeat runs, not every such curve was filed as active; the % refers to the signal ratio)
How it was run: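 FXR-UAS-bla HEK 293T cells carrying a UAS-driven beta-lactamase reporter were plated for 5 h at 37C/5% CO2, then exposed to DMSO-dissolved Tox21 10K compounds for 16 h at 37C. A LiveBLAzer B/G FRET substrate was loaded for 2 h at room temperature before fluorescence reading.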

[17] = biological target: Peroxisome proliferator-activated receptor delta (Homo sapiens) (UniProt Q03181); assay: qHTS assay to identify small molecule agonists of the peroxisome proliferator-activated receptor delta (PPARd) signaling pathway (AID 743212);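 further: HEK293H cells with PPARd UAS beta-lactamase reporter GeneBLAzer system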
How it was run: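 Beta-lactamase reporter readout: a ratiometric FRET signal from the LiveBLAzer substrate after 2 h at room temperature. Compound exposure at 37 °C in PPARδ-bla HEK293H cells driven by an upstream activator sequence.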

[18] = biological target: Peroxisome proliferator-activated receptor delta (Homo sapiens) (UniProt Q03181); assay: qHTS assay to identify small molecule antagonists of the peroxisome proliferator-activated receptor delta (PPARd) signaling pathway (AID 743215; active means well fitted inhibition curve with a large enough effect in the signal ratio in the repeat runs, not every such curve was filed as active; the % refers to the signal ratio;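 further: cells stimulated with agonist L165041 at 300 nM final during compound exposure; series mostly up to about 62 µM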)
How it was run: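 Screen format: qHTS, antagonist mode. HEK293H PPARd-bla cells received compound and 300 nM L165041 (final), 17 h, 37 C. Beta-lactamase detected via FRET substrate fluorescence, 2 h, room temperature.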

[19] = qHTS assay to identify small molecule antagonists of the farnesoid-X-receptor (FXR) signaling pathway - cell viability counter screen (AID 743221; active means well fitted cell-killing curve with a large enough effect in the repeat runs, not every such curve was filed as active; further: nearly all actives have a fitted effect of over 50% in size)
How it was run: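 CellTiter-Glo, 30 min RT, luminescence; same wells as the LiveBLAzer FRET read. Cells: FXR-UAS-bla HEK 293T. Treatment: compound with chenodeoxycholic acid 50 uM final, 16 h at 37 C.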

Measured: Potency

Vitamin D3 receptor (Homo sapiens), sequence (P11473 whole entry, looked up): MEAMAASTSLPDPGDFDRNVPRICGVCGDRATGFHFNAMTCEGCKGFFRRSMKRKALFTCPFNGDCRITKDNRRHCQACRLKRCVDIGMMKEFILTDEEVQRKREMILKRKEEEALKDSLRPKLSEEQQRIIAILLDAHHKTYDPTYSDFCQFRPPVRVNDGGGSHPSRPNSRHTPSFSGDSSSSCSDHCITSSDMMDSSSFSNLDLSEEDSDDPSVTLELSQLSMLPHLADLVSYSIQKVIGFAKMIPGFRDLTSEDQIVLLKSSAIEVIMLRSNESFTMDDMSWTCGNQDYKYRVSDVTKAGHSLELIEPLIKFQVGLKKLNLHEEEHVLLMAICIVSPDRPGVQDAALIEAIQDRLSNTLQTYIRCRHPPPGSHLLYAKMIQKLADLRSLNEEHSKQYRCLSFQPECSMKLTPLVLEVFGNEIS
Peroxisome proliferator-activated receptor delta (Homo sapiens), sequence (Q03181 whole entry, looked up): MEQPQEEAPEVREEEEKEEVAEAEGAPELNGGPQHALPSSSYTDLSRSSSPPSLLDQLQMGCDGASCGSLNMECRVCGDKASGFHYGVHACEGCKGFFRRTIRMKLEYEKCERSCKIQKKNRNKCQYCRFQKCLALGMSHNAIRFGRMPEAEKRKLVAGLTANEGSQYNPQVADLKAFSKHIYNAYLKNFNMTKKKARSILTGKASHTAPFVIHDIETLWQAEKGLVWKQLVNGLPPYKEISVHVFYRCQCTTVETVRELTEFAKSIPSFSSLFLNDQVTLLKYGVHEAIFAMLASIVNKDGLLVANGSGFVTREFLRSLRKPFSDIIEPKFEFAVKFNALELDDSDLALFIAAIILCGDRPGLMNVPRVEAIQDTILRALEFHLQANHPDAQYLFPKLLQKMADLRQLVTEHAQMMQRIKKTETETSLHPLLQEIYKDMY
Bile acid receptor (Homo sapiens), sequence (Q96RI1 whole entry, looked up): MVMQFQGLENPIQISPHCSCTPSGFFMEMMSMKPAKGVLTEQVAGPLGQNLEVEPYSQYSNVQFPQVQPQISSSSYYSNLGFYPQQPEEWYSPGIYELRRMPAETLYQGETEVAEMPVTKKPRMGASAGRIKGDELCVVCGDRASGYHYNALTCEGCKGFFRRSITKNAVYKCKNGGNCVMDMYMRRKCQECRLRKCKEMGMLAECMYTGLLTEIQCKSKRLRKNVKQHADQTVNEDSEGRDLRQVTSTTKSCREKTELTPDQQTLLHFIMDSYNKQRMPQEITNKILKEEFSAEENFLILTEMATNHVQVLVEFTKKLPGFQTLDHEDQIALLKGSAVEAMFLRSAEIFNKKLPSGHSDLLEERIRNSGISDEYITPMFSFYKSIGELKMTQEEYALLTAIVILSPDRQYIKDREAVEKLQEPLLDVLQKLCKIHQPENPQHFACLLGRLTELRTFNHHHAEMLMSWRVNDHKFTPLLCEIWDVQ

CC(C)NCC(O)COc1ccc(CCOCC2CC2)cc1 (centres undefined)
inactive: [1] | [2] | [3] | [4] | [5] | [6] | [7] | [8] | [9] | [10] | [11] | [12] | [13] | [14]

COC(=O)c1ccc(OC)cc1
inactive: [1] | [2] | [15] | [3] | [16] | [4] | [6] | [7] | [8] | [9] | [10] | [11] | [12] | [13] | [14]

CCCCC(CC)COC(=O)COc1cc(Cl)c(Cl)cc1Cl (centres undefined)
inactive: [1] | [17] | [18] | [15] | [3] | [16] | [19] | [6] | [7] | [8] | [9] | [10] | [11] | [12] | [13] | [14]

Cn1cnc2c(F)c(Nc3ccc(Br)cc3Cl)c(C(=O)NOCCO)cc21
inactive: [1] | [2] | [18] | [15] | [3] | [16] | [4] | [5] | [6] | [7] | [8] | [9] | [10] | [11] | [12] | [13] | [14]

COc1cc(C)ccc1C(C)C
inactive: [1] | [17] | [18] | [3] | [16] | [19] | [4] | [5] | [6] | [7] | [8] | [9] | [10] | [11] | [12] | [13] | [14]

C=C(C)C(=O)OCCOP(=O)(O)O
inactive: [1] | [17] | [2] | [18] | [3] | [19] | [4] | [6] | [7] | [8] | [9] | [10] | [11] | [12] | [13] | [14]

CCCC(CCC)(C(=O)OCC)C(=O)OCC
inactive: [1] | [17] | [2] | [3] | [16] | [19] | [5] | [6] | [8] | [9] | [10] | [11] | [12] | [13] | [14]

O=C(CCCl)NCc1ccccc1
inactive: [1] | [17] | [2] | [18] | [19] | [4] | [5] | [8] | [9] | [10] | [11] | [12] | [13] | [14]
